Measured values from PubChem BioAssay (NCI).
The panel holds about 79,000 compounds, 15% with a hit somewhere; the sample as a whole holds those more often. The source made the active and inactive calls. Cut-off read from the data, not from the text of the source: active = growth inhibition above about 70%; inactive = the rest.

What was measured:
[1] = NCI Yeast Anticancer Drug Screen. Data for the rad52 strain (AID 147);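 note: 0% = growth of vehicle-treated control cultures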; details: S. cerevisiae rad52 mutant growth inhibition, active compounds read high
Procedure, shortened: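 The repair-mutant yeast strain was incubated with compounds, then growth was read and inhibition derived relative to vehicle.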

[2] = NCI Yeast Anticancer Drug Screen. Data for the wt1 strain (AID 149);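 note: 0% = growth of vehicle-treated wt1 cultures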; details: S. cerevisiae wt1 strain (SPY 50644) growth inhibition, active compounds read high
Procedure, shortened: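 Yeast wt1 strain exposed to compounds; growth inhibition measured relative to vehicle-treated controls.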

[3] = NCI Yeast Anticancer Drug Screen. Data for the rad50EPP+ strain (AID 151);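 note: 0% = growth of vehicle-treated control cultures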; details: S. cerevisiae rad50 mutant strain, active compounds read high
Procedure, shortened: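 Vehicle-normalised growth inhibition; rad50EPP+ yeast strain, altered in DNA damage repair, compound-treated.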

[4] = NCI Yeast Anticancer Drug Screen. Data for the mgt1 strain (AID 153); details: S. cerevisiae mgt1 mutant growth inhibition, active compounds read high
Procedure, shortened: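 Vehicle-normalized growth inhibition is determined in mgt1 yeast, a strain selected for a defined alteration in DNA repair or cell cycle control.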

[5] = NCI Yeast Anticancer Drug Screen. Data for the rad50 strain (AID 155);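 note: 0% = growth of vehicle-only cultures of the same strain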; details: S. cerevisiae rad50 strain growth inhibition, active compounds read high
Procedure, shortened: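 Yeast carrying a defined DNA repair defect were exposed to test compounds, and growth was compared with vehicle-treated controls to give percent inhibition.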

[6] = NCI Yeast Anticancer Drug Screen. Data for the mec2-1 strain (AID 157); details: S. cerevisiae mec2-1 strain, active compounds read high
Procedure, shortened: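 Mutant yeast (mec2-1) grown with compound; growth inhibition relative to vehicle control reported.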

[7] = NCI Yeast Anticancer Drug Screen. Data for the sgs1 mgt1 strain (AID 161);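 note: 0% = growth of cultures given vehicle only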; details: S. cerevisiae sgs1 mgt1 strain, active compounds read high
Procedure, shortened: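 Percent growth inhibition was derived by comparing compound-exposed mutant yeast with vehicle-exposed cultures. The strain carries alterations in DNA damage repair.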

[8] = NCI Yeast Anticancer Drug Screen. Data for the CLN2oe strain (AID 163);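 note: 0% = growth of vehicle-only control cultures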; details: S. cerevisiae CLN2oe strain, active compounds read high
Procedure, shortened: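 Compounds are applied to yeast harbouring a defined cell-cycle control change; reduced growth compared with vehicle-treated controls gives the value.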

[9] = NCI Yeast Anticancer Drug Screen. Data for the cln2 rad14 strain (AID 165);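 note: 0% = growth equal to vehicle treated cultures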; details: S. cerevisiae cln2 rad14 strain, active compounds read high
Procedure, shortened: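 Readout is yeast growth inhibition versus vehicle-treated controls, using a strain with cln2 and rad14 alterations exposed to compound.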

[10] = NCI Yeast Anticancer Drug Screen. Data for the bub3 strain (AID 167); details: S. cerevisiae bub3 mutant strain, active compounds read high
Procedure, shortened: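 Compounds were applied to a genetically altered yeast strain carrying a cell-cycle control defect. Growth inhibition was scored against vehicle-treated controls.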

[11] = NCI Yeast Anticancer Drug Screen. Data for the wt2 strain (AID 169);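 note: 0% = growth of vehicle-treated yeast cultures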; details: S. cerevisiae wt2 strain growth inhibition, active compounds read high
Procedure, shortened: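 Against vehicle-treated controls, the growth of yeast exposed to each compound was compared, and the inhibition was recorded.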

[12] = NCI Yeast Anticancer Drug Screen. Data for the sgs1 strain (AID 173);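 note: 0% = growth of vehicle-only control cultures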; details: S. cerevisiae sgs1 mutant, active compounds read high
Procedure, shortened: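 Each compound was added to cultures of the altered yeast strain. Growth was recorded, and inhibition was derived by comparison with vehicle controls.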

[13] = NCI Yeast Anticancer Drug Screen. Data for the mlh1 rad18 strain (AID 175); details: S. cerevisiae mlh1 rad18 strain growth inhibition, active compounds read high
Procedure, shortened: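 Genetically defined yeast (DNA repair-deficient) exposed to compounds; growth inhibition determined relative to vehicle.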

[14] = NCI Yeast Anticancer Drug Screen. Data for the rad18 strain (AID 177); details: S. cerevisiae rad18 mutant growth inhibition, active compounds read high
Procedure, shortened: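 Vehicle-treated cultures served as the baseline for scoring compound-induced growth inhibition in DNA-repair-mutant yeast.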

[15] = NCI Yeast Anticancer Drug Screen. Data for the rad14 strain (AID 159);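 note: 0% = growth of vehicle-treated control cultures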; details: S. cerevisiae rad14 strain growth inhibition, active compounds read high
Procedure, shortened: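 Yeast cells carrying a defined DNA-repair defect were exposed to compounds, and growth inhibition was calculated relative to vehicle-treated control cultures.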

[16] = NCI Yeast Anticancer Drug Screen. Data for the mlh1 strain (AID 171);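 note: 0% = growth of vehicle-treated control cultures of the same strain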; details: S. cerevisiae mlh1 strain growth inhibition, active compounds read high
Procedure, shortened: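 Measured: yeast growth. Reference: vehicle-treated controls. Organism: strain with a defined alteration affecting DNA damage repair or cell cycle control, treated with compound.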

[17] = at 5.0 µM (retest, dose inferred, filed as 0.5)
[18] = at 50.0 µM (retest, dose inferred, filed as 5.0)

Measured: growth inhibition

CCC(=O)OC1CCn2c1nc1c2C(=O)C(C)=C(N2CC2)C1=O (stereo unspecified)
active: [1]; at 100.0 µM 82% | [5]; [18] 87% | [5]; at 100.0 µM 78% | [6]; at 50.0 µM 70.4% | [7]; at 50.0 µM 71.4% | [12]; at 100.0 µM 80% | [13]; [18] 73% | [14]; at 3.7 µM 75% | [14]; at 11.0 µM 87% | [14]; at 33.0 µM 90% | [14]; at 100.0 µM 91%
inactive: [1]; at 1.2 µM -5% | [1]; at 3.7 µM 26% | [1]; at 11.0 µM 17% | [1]; at 33.0 µM 41% | [2]; at 1.2 µM 4% | [2]; at 3.7 µM -7% | [2]; at 11.0 µM -11% | [2]; at 33.0 µM -8% | [2]; at 100.0 µM 2% | [3]; at 1.2 µM 12% | [3]; at 3.7 µM 1% | [3]; at 11.0 µM -9% | [3]; at 33.0 µM 7% | [3]; at 100.0 µM 25% | [4]; at 1.2 µM 7% | [4]; at 3.7 µM -7% | [4]; at 11.0 µM -1% | [4]; at 33.0 µM 6% | [4]; at 100.0 µM 16% | [5]; at 1.2 µM 18% | [5]; at 3.7 µM -3% | [5]; [17] 48% | [5]; at 11.0 µM 18% | [5]; at 33.0 µM 34% | [5]; at 50.0 µM 55.8% | [6]; at 1.2 µM -7% | [6]; at 3.7 µM -2% | [6]; [17] 38% | [6]; at 11.0 µM 6% | [6]; at 33.0 µM 20% | [6]; [18] 64% | [6]; at 100.0 µM 64% | [7]; [17] 20% | [7]; [18] 66% | [8]; at 1.2 µM -41% | [8]; at 3.7 µM -44% | [8]; at 11.0 µM -43% | [8]; at 33.0 µM -39% | [8]; at 100.0 µM -19% | [9]; [17] 14% | [9]; [18] 54% | [9]; at 50.0 µM 57.6% | [10]; at 1.2 µM 9% | [10]; at 3.7 µM -3% | [10]; [17] -24% | [10]; at 11.0 µM -9% | [10]; at 33.0 µM -14% | [10]; [18] -11% | [10]; at 50.0 µM -7.05% | [10]; at 100.0 µM 13% | [11]; at 1.2 µM -30% | [11]; at 3.7 µM -35% | [11]; at 11.0 µM -29% | [11]; at 33.0 µM -19% | [11]; at 100.0 µM 16% | [12]; at 1.2 µM 14% | [12]; at 3.7 µM 30% | [12]; at 11.0 µM 37% | [12]; at 33.0 µM 55% | [13]; [17] 45% | [13]; at 50.0 µM 69% | [14]; at 1.2 µM 60%

O=C1OC2C(O1)C1(Cl)C(Cl)=C(Cl)C2(Cl)C1(Cl)Cl (stereo unspecified)
inactive: [1]; at 1.2 µM -3% | [1]; at 3.7 µM -2% | [1]; at 11.0 µM -1% | [1]; at 33.0 µM 0% | [1]; at 100.0 µM 1% | [2]; at 1.2 µM -4% | [2]; at 3.7 µM -3% | [2]; at 11.0 µM -3% | [2]; at 33.0 µM -7% | [2]; at 100.0 µM -7% | [4]; at 1.2 µM -4% | [4]; at 3.7 µM -3% | [4]; at 11.0 µM -3% | [4]; at 33.0 µM -6% | [4]; at 100.0 µM -3% | [5]; at 1.2 µM -2% | [5]; at 3.7 µM -3% | [5]; [17] 2% | [5]; at 11.0 µM -2% | [5]; at 33.0 µM -3% | [5]; [18] 41% | [5]; at 100.0 µM -1% | [6]; at 1.2 µM -4% | [6]; at 3.7 µM -4% | [6]; [17] 3% | [6]; at 11.0 µM -3% | [6]; at 33.0 µM -3% | [6]; at 100.0 µM -3% | [15]; at 1.2 µM -4% | [15]; at 3.7 µM -6% | [15]; at 11.0 µM -3% | [15]; at 33.0 µM -7% | [15]; at 100.0 µM -1% | [7]; [17] 3% | [8]; at 1.2 µM -4% | [8]; at 3.7 µM -5% | [8]; at 11.0 µM -6% | [8]; at 33.0 µM -12% | [8]; at 100.0 µM -7% | [9]; [17] 1% | [9]; [18] 61% | [10]; at 1.2 µM -6% | [10]; at 3.7 µM -4% | [10]; [17] 0% | [10]; at 11.0 µM -9% | [10]; at 33.0 µM -10% | [10]; at 100.0 µM -19% | [11]; at 1.2 µM -13% | [11]; at 3.7 µM -5% | [11]; at 11.0 µM -6% | [11]; at 33.0 µM -7% | [11]; at 100.0 µM -7% | [16]; at 1.2 µM -1% | [16]; at 3.7 µM 0% | [16]; at 11.0 µM 2% | [16]; at 33.0 µM 1% | [16]; at 100.0 µM 2% | [12]; at 1.2 µM -1% | [12]; at 3.7 µM 0% | [12]; at 11.0 µM 0% | [12]; at 33.0 µM 0% | [12]; at 100.0 µM 1% | [13]; [17] 7%
active: [5]; at 50.0 µM 85.2% | [6]; [18] 90% | [6]; at 50.0 µM 87.8% | [7]; [18] 74% | [7]; at 50.0 µM 87.2% | [9]; at 50.0 µM 78.5% | [10]; [18] 75% | [10]; at 50.0 µM 98% | [13]; [18] 90% | [13]; at 50.0 µM 74.2%

CC1(Cl)CC(C)(/C=C/Cl)C(Cl)CC1Cl (stereo unspecified)
inactive: [1]; at 1.2 µM 6% | [1]; at 3.7 µM 8% | [1]; at 11.0 µM 13% | [1]; at 33.0 µM 22% | [1]; at 100.0 µM 43% | [2]; at 1.2 µM 3% | [2]; at 3.7 µM 3% | [2]; at 11.0 µM 3% | [2]; at 33.0 µM 10% | [2]; at 100.0 µM 35% | [3]; at 1.2 µM 2% | [3]; at 3.7 µM 0% | [3]; at 11.0 µM 6% | [3]; at 33.0 µM 15% | [3]; at 100.0 µM 24% | [4]; at 1.2 µM 2% | [4]; at 3.7 µM 1% | [4]; at 11.0 µM 3% | [4]; at 33.0 µM 5% | [4]; at 100.0 µM 43% | [6]; at 1.2 µM 5% | [6]; at 3.7 µM 3% | [6]; [17] 9% | [6]; at 11.0 µM 6% | [6]; at 33.0 µM 20% | [6]; [18] 7% | [6]; at 50.0 µM 19.1% | [6]; at 100.0 µM 46% | [15]; at 1.2 µM 4% | [15]; at 3.7 µM 1% | [15]; at 11.0 µM 5% | [15]; at 33.0 µM 16% | [15]; at 100.0 µM 48% | [7]; [17] 1% | [7]; [18] -17% | [7]; at 50.0 µM 51% | [8]; at 1.2 µM 3% | [8]; at 3.7 µM 5% | [8]; at 11.0 µM 8% | [8]; at 33.0 µM 23% | [8]; at 100.0 µM 49% | [9]; [17] 40% | [9]; [18] -20% | [9]; at 50.0 µM 45% | [10]; at 1.2 µM 2% | [10]; at 3.7 µM 0% | [10]; [17] -3% | [10]; at 11.0 µM 2% | [10]; at 33.0 µM 12% | [10]; [18] -8% | [10]; at 50.0 µM 15.4% | [10]; at 100.0 µM 31% | [11]; at 1.2 µM 0% | [11]; at 3.7 µM 1% | [11]; at 11.0 µM 3% | [11]; at 33.0 µM 16% | [11]; at 100.0 µM 50% | [16]; at 1.2 µM 2% | [16]; at 3.7 µM 1% | [16]; at 11.0 µM 4% | [16]; at 33.0 µM 14% | [16]; at 100.0 µM 41% | [12]; at 1.2 µM 4% | [12]; at 3.7 µM 2% | [12]; at 11.0 µM 2% | [12]; at 33.0 µM 28% | [12]; at 100.0 µM 64% | [13]; [17] 8% | [13]; [18] -23%
active: [13]; at 50.0 µM 79.4%
